Pol eta inh-1 = inhibitors of human DNA polymerase eta; Q9Y253; 390,000 tested, 1.2% active; recombinant Pol eta, fluorescent DNA replication assay; Potency, µM (doses to about 114 µM), for the others: at the highest dose activity change, negative = inhibition, most hits filed as inhibitors; note: potency is the fitted concentration of half-maximal effect; % is set by controls: 0 for no effect and ±100 for the full control effect
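Pol eta at 10 nM preincubated with compounds 15 min at room temperature; reaction started with fluorescent substrate (50 nM final) and read kinetically at 0 and 10 min.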
WRN inhibitor = blocks human WRN helicase; Q14191; 360,000 tested, 0.46% active; Potency, µM (titrated, usually from 114 µM), inactives show at the top dose activity change, negative = inhibition, hits mostly inhibitors; AID 651768; WRN helicase unwinding, fluorescent forked duplex, kinetic; note: potency is the fitted concentration of half-maximal effect; % is set by controls: 0 for no effect and ±100 for the full control effect; nearly all actives have a fitted effect of over 55% in size
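Fluorescence dequenching readout, ex 525 nm/em 598 nm, kinetic mode: forked duplex DNA (100 nM final) with adjacent fluorophore and quencher unwound by WRN (20 nM final) with 2 mM ATP. Compound preincubation 15 min, room temperature.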
Pol beta inh = blocks human DNA polymerase beta activity; P06746; Pol beta primer extension/strand displacement, fluorescence kinetic; Potency, µM (series often up to 114 µM), inactives show top-dose activity change, negative = inhibition, usual class: inhibitors; 340,000 tested, 1.3% active; AID 485314; note: potency is the fitted concentration of half-maximal effect; % is set by controls: 0 for no effect and ±100 for the full control effect
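Curves were derived by four-parameter Hill fits of normalized qHTS data. The kinetic fluorescent primer-extension read was taken at 0 and 10 min after 50 nM substrate, following a 15 min room-temperature preincubation of 10 nM enzyme with compounds.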
Pol kappa inh-1 = DNA polymerase kappa (human) inhibition. Q9UBT6. purified Pol kappa, fluorescent DNA synthesis assay, 10 min. Potency, µM (highest dose often 107 µM), without a hit: at the top dose activity, negative = inhibition, hits mostly inhibitors. 400,000 tested, 0.53% active. AID 588579; note: potency is the fitted concentration of half-maximal effect; % is set by controls: 0 for no effect and ±100 for the full control effect
Target sequence (Q9UBT6 whole entry, looked up): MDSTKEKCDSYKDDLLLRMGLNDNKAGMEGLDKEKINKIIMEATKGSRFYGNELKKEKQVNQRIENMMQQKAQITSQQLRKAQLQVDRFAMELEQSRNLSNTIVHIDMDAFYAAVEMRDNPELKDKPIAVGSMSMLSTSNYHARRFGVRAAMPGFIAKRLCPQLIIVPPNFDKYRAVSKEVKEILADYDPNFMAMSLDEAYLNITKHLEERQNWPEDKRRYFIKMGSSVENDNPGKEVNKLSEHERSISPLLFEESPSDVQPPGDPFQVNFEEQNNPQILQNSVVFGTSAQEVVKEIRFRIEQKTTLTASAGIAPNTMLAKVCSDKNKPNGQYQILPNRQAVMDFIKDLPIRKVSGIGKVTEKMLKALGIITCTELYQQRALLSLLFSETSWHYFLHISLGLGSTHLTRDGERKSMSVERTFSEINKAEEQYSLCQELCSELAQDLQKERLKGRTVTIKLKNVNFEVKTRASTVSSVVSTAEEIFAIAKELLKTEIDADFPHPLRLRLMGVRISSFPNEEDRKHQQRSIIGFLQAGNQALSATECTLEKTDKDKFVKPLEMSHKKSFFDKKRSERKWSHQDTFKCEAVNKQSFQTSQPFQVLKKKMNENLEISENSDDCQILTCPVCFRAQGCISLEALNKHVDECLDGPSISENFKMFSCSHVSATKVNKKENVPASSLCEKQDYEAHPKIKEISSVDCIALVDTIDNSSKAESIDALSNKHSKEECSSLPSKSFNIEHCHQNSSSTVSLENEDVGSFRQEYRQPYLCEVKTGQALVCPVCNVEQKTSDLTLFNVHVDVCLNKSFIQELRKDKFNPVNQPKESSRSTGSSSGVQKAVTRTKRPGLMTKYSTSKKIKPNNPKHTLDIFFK
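Fluorescent qHTS in 1536-well format: enzyme (10 nM) and compound sat 15 min at room temperature before 50 nM substrate (final) was added. Signal taken at 0 and 10 min; no-enzyme buffer wells were negative controls.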
PI5P4Ka inh = blocks human PI5P4K alpha kinase activity | P48426 | PI5P4Kalpha enzyme, ADP-Glo luminescence, 60 min; stronger effect = lower value | 330,000 tested, 1.2% active | max response, %; active = max response of -50% or lower; inconclusive = between -30% and -50%; inactive = -30% or higher; note: value at the top dose of about 77 µM; % is set by controls: 0 for no effect and ±100 for the full control effect
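Controls without substrate or without enzyme flank wells where PI5P4Kalpha converts substrate using 5 microM ATP (final). Incubation lasts 60 minutes at room temperature; ADP formed is read by ADP-Glo luminescence.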
POLI inh = blocks human DNA polymerase iota activity | 390,000 tested, 1% active | Pol iota fluorescent replication assay, 10 min | AID 588590 | Potency, µM (doses to about 115 µM), inactives show top-dose activity, negative = inhibition, hits mostly inhibitors | Q9UNA4; note: potency is the fitted concentration of half-maximal effect
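Pol iota at 10 nM preincubated 15 min with compounds at room temperature; reaction started with fluorescent substrate, 50 nM final. Fluorescence read kinetically at 0 and 10 min; buffer-only wells as negative control.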
BAZ2B inh = inhibits human BAZ2B bromodomain, hit validation | shares compounds with Pol kappa inh-1 | 25 tested, 100% active | Potency, µM, most hits filed as inhibitors | AlphaScreen BAZ2B / biotin-H3K14Ac peptide displacement | AID 588809; calls by dose curve
BAZ2B bead ctr = interferes with AlphaScreen signal in BAZ2B counterscreen; 25 tested, under 10 active; AlphaScreen biotin-His6 peptide bead counterscreen, signal decrease; Potency, µM (series often up to 57.1 µM), without a hit: at the top dose activity change, negative = inhibition, usual class: inhibitors; shares compounds with Pol kappa inh-1;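 active = clear concentration-dependent signal drop in the bead assay lacking the target, so a primary-screen artifact; inconclusive = weak, partial or single-dose response; inactive = no response, so a real primary hit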
PGK validate = validation of Trypanosoma brucei phosphoglycerate kinase inhibitors; TbPGK coupled GAPDH assay, Kinase-Glo luminescence; 500 tested, 79% active; AID 686980; Potency, µM (doses to about 57.5 µM), for inactives: at the highest dose activity change, negative = inhibition, actives largely listed as inhibitors; shares compounds with Pol kappa inh-1; note: potency is the fitted concentration of half-maximal effect; % is set by controls: 0 for no effect and ±100 for the full control effect; nearly all actives have a fitted effect of over 65% in size
Pol iota confirm = Confirm cherry-picked inhibitors of human polymerase iota; Potency, µM, usual class: inhibitors; 1,500 tested, 77% active; Pol iota primer extension, TAMRA/BHQ fluorescence; shares compounds with Pol kappa inh-1; note: potency is the fitted concentration of half-maximal effect
Pol kappa inh-2 = confirmation of human DNA polymerase kappa inhibitors; shares compounds with Pol eta inh-1; purified Pol-kappa, fluorescent strand-displacement substrate; Potency, µM, actives largely listed as inhibitors; 920 tested, 76% active; AID 720501; note: potency is the fitted concentration of half-maximal effect
Pol eta inh-2 = Pol eta (human) inhibition, cherry-pick confirmation | shares compounds with Pol eta inh-1 | Pol eta primer extension, TAMRA/BHQ fluorescence, 10 min | Potency, µM, most hits filed as inhibitors | 2,600 tested, 64% active; note: potency is the fitted concentration of half-maximal effect
Numbers without * were called inactive; ! = not confirmed by another sample; [ ] = dose if it differs, or a comment. Shown are actives, neighbours in structure and some others; about 2.8% of the full set was active somewhere. Unless noted, calls come from the whole dose curve; as a rule, active = well fitted curve in the direction sought with a large enough effect; inconclusive = small, poorly fitted or top-dose-only effect, or another doubt; inactive = no such curve, though single readings can be large; an effect the other way counts as inactive or inconclusive.

How did CCc1ccc(N2C(=O)NC(=O)/C(=C\C=C\c3ccco3)C2=O)cc1 do in these assays?
Pol eta inh-1: 20µM*; WRN inhibitor: inconclusive; Pol beta inh: inconclusive; Pol kappa inh-1: 35.5µM*; PI5P4Ka inh: inconclusive; POLI inh: 7.08µM*; Pol iota confirm: 37.7*; Pol kappa inh-2: 15*; Pol eta inh-2: 30.1*

What do the screens show for `CN1CC[C@@]2(C)c3cc(O)ccc3N(C)[C@@H]12`?
Pol eta inh-1: inconclusive; WRN inhibitor: 38.6%; Pol kappa inh-1: -4.3%; PI5P4Ka inh: -25.0; POLI inh: 10µM*; Pol iota confirm: 59.7*; Pol eta inh-2: inconclusive

How did O=C(Nc1ccc(Oc2ccc(Cl)cc2)c(Cl)c1)c1cc(I)cc(I)c1O do in these assays?
Pol eta inh-1: inconclusive; WRN inhibitor: -10.9%[11.6 µM]; Pol beta inh: 6.0%; Pol kappa inh-1: -25.5%; PI5P4Ka inh: -54.6*; POLI inh: inconclusive; Pol kappa inh-2: 13.4*; Pol eta inh-2: inconclusive

How did Cc1cc(/C=C2/C(=O)NC(=O)N(C)C2=O)c(C)n1-c1ccccc1 do in these assays?
Pol eta inh-1: -9.5%; WRN inhibitor: 1.4%[57.1 µM]; Pol beta inh: -2.3%; Pol kappa inh-1: 10.2%; PI5P4Ka inh: 7.4; POLI inh: -19.6%

What do the screens show for `CCOC(=O)N1CCN(/[N+]([O-])=N/Oc2ccc([N+](=O)[O-])cc2[N+](=O)[O-])CC1C` (stereo not given)?
Pol kappa inh-1: -0.8%; POLI inh: inconclusive

Results for CN(C)C(=O)Nc1ccc(-n2nc(C(C)(C)C)oc2=O)c(Cl)c1 ?
Pol kappa inh-1: 15.3%[60.1 µM]

What do the screens show for `CN(C)[C@@H]1C(=O)C(C(N)=O)=C(O)[C@@]2(O)C(=O)C3=C(O)c4c(O)cccc4[C@@](C)(O)C3[C@H](O)C12` (stereo not given in full)?
Pol eta inh-1: 31.6µM*!; WRN inhibitor: 39.8µM*!; Pol kappa inh-1: 8.91µM*!; PI5P4Ka inh: -87.7*!; POLI inh: 12.6µM*; Pol iota confirm: inconclusive

Results for Cc1c(C=O)c2ccccc2n1Cc1ccccc1 ?
Pol eta inh-1: -28.9%; WRN inhibitor: inconclusive; Pol beta inh: 20.7%; Pol kappa inh-1: -13.9%; PI5P4Ka inh: -3.2; POLI inh: 26.0%

Results for CCOC(=O)c1ccc(N=Cc2c(O)n(-c3ccc(OC)cc3)c(=S)[nH]c2=O)cc1 ?
Pol eta inh-1: inconclusive; WRN inhibitor: inconclusive; Pol beta inh: -4.8%; Pol kappa inh-1: -24.6%; PI5P4Ka inh: -1.1; POLI inh: -1.4%; Pol iota confirm: 3.77*

How did N#CC1=C(N)Oc2c(c(=O)oc3ccccc23)C1c1ccc([N+](=O)[O-])o1 (stereo not given) do in these assays?
Pol eta inh-1: 20µM*; WRN inhibitor: inconclusive; Pol beta inh: inconclusive; Pol kappa inh-1: 50.1µM*; PI5P4Ka inh: -8.0; POLI inh: inconclusive; Pol kappa inh-2: 37.7*; Pol eta inh-2: 84.9*

Results for CCC(C)C(=O)OC1C(O)C2C(CN3CC(C)CCC3[C@]2(C)O)C2C[C@]34O[C@@]5(O)C(OC(=O)C(C)(O)CC)CCC3(C)C5C(OC(C)=O)C(OC(C)=O)C4[C@@]21O (stereo not given in full) ?
Pol kappa inh-1: -6.5%[60.1 µM]

What do the screens show for `O=C1NC(=O)c2c1c1c3ccccc3n3c1c1c2c2ccccc2n1C1CCC3O1`?
Pol kappa inh-1: 13.8%[60.1 µM]

How did CN1C(=O)NC(=O)/C(=C/c2ccc([N+](=O)[O-])o2)C1=O do in these assays?
Pol eta inh-1: 3.55µM*; WRN inhibitor: inconclusive; Pol beta inh: 31.6µM*; Pol kappa inh-1: 22.4µM*; PI5P4Ka inh: -82.4*; POLI inh: inconclusive; PGK validate: 2.59µM*; Pol iota confirm: 5.97*; Pol eta inh-2: 4.26*

How did CN1CCN(c2ccc(/C=C3\C(=O)NC(=S)N(c4cccc(Br)c4)C3=O)o2)CC1 do in these assays?
Pol eta inh-1: inconclusive; WRN inhibitor: inconclusive; Pol beta inh: -4.9%; Pol kappa inh-1: -17.3%; PI5P4Ka inh: inconclusive; POLI inh: inconclusive

How did O=C1NC(=O)N(Cc2ccccc2Cl)C(=O)/C1=C/c1cccs1 do in these assays?
Pol eta inh-1: inconclusive; WRN inhibitor: inconclusive; Pol beta inh: 7.0%; Pol kappa inh-1: -21.0%; PI5P4Ka inh: inconclusive; POLI inh: inconclusive

Results for CN1CC[C@@]2(C)c3cc(O)ccc3N(C)C2O1 (stereo not given in full) ?
Pol eta inh-1: inconclusive; Pol kappa inh-1: -6.2%; POLI inh: 25.1µM*; Pol iota confirm: 59.7*; Pol eta inh-2: inconclusive

Results for COc1ccc2nc(NC(=O)c3nc(S(=O)(=O)Cc4cccc(C)c4)ncc3Cl)sc2c1 ?
Pol eta inh-1: 79.4µM*; Pol beta inh: 31.6µM*; Pol kappa inh-1: inconclusive; POLI inh: inconclusive; Pol iota confirm: 75.2*; Pol eta inh-2: inconclusive

How did O=C(CSc1nnc(NC(=O)C2CC2)s1)NCc1ccccc1Cl do in these assays?
Pol eta inh-1: 0.1%; WRN inhibitor: 7.7%; Pol beta inh: -12.8%; Pol kappa inh-1: 0.1%; PI5P4Ka inh: -3.9; POLI inh: 31.5%

How did Cc1ccc(N2C(=O)NC(=O)/C(=C/C=C/c3ccco3)C2=O)cc1 do in these assays?
Pol eta inh-1: inconclusive; WRN inhibitor: 44.7µM*; Pol beta inh: 31.6µM*; Pol kappa inh-1: 20µM*; PI5P4Ka inh: -23.8; POLI inh: 11.2µM*; Pol eta inh-2: inconclusive

What do the screens show for `C[C@]12CC[C@@H](O)CC1CCC1C2CC[C@]2(C)C(=O)CC[C@@H]12` (stereo not given in full)?
Pol eta inh-1: -3.2%[57.1 µM]; Pol beta inh: -13.6%[57.1 µM]; POLI inh: inconclusive
